# Source: PubChem BioAssay (NCATS)
# Inconclusive results are not listed. Activity calls are given as the source filed them. Unless noted, calls come from the whole dose curve.
# Tests used:
# [1] = qHTS profiling of the MIPE4 collection as inhibitors of Plasmodium falciparum (3D7) proliferation (AID 743344; call rule not given here;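 note: scaled between DMSO vehicle wells and 0.29 µM artemisinin as full inhibition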); details: P. falciparum 3D7 in erythrocytes, SYBR Green DNA fluorescence, 72 h; at 28.5 µM unless noted
# In short: (§1)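 Erythrocytes infected with P. falciparum (0.3% parasitemia, 2.5% hematocrit) incubated with compounds 72 h at 37 C, 5% CO2. Lysis with saponin/Triton buffer containing SYBR Green I, overnight at room temperature in the dark; DNA fluorescence (485/535 nm) normalised to 0.29 uM artemisinin and DMSO.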
# [2] = qHTS profiling of the MIPE4 collection as inhibitors of Plasmodium falciparum (DD2) proliferation (AID 743345; call rule not given here); details: P. falciparum Dd2 in erythrocytes, SYBR Green DNA, 72 h; at 28.5 µM unless noted
# In short: as §1
# [3] = qHTS profiling of the MIPE4 collection as inhibitors of Plasmodium falciparum (DD2) proliferation (Rep 2) (AID 743346; call rule not given here); details: P. falciparum Dd2 in erythrocytes, SYBR Green DNA, 72 h; at 28.5 µM unless noted
# In short: as §1
# [4] = qHTS profiling of the MIPE4 collection as inhibitors of Plasmodium falciparum (HB3) proliferation (AID 743347; call rule not given here;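 note: plate controls were DMSO vehicle wells for no effect and artemisinin wells for full effect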); details: P. falciparum HB3 in erythrocytes, SYBR Green DNA, 72 h; at 28.5 µM unless noted
# In short: as §1
# [5] = qHTS for Inhibitors of the Functional Ribonucleoprotein Complex (vRNP) of Lassa (LASV) Arenavirus: Viability assay - alamar blue signal for LASV Primary Screen (AID 1347083; calls by dose curve; tested in HEK293 reporter line; note: nearly all actives have a fitted effect of over 80% in size; note: potency is the fitted concentration of half-maximal effect)
# [6] = qHTS for Inhibitors of the Functional Ribonucleoprotein Complex (vRNP) of Lymphocytic Choriomeningitis Arenaviruses (LCMV): Viability assay - alamar blue signal for LCMV Primary Screen (AID 1347085; calls by dose curve; tested in HEK293 reporter line; note: nearly all actives have a fitted effect of over 80% in size; note: potency is the fitted concentration of half-maximal effect)
# [7] = Cytotoxicity counterscreen for inhibitors of SARS-CoV-2 cell entry (AID 1645845); note: nearly all actives have a fitted effect of over 50% in size; note: potency is the fitted concentration of half-maximal effect; for activity change, negative = cytotoxicity: % is set by controls: 0 for no effect and ±100 for the full control effect
# In short: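 48 h compound treatment (after 1 h preincubation), HEK293-ACE2 cells, 37 C/5% CO2; ATP luminescence endpoint; normalized to cell wells and media blanks.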
# [8] = Primary qHTS for Huh7 cytotoxicity: counterscreen for inhibitors of MERS-S pseudotyped particle cell entry (AID 1479147); details: outcome: dose series up to 57.1 µM unless noted; for activity change, negative = cytotoxicity: % is set by controls: 0 for no effect and ±100 for the full control effect
# [9] = Primary qHTS for Vero E6 cytotoxicity: counterscreen for inhibitors of SARS-S pseudo-typed particle cell entry (AID 1479150); details: outcome: dose series up to 57.1 µM unless noted
# [10] = molecular target: Peroxisome proliferator-activated receptor delta (Homo sapiens) (UniProt Q03181); assay: qHTS assay for small molecule agonists of peroxisome proliferator-activated receptor delta signaling (AID 588534);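 note: 0% = DMSO basal wells and 100% = positive control agonist at 10 µM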
# Chain of Peroxisome proliferator-activated receptor delta (Homo sapiens) (Q03181 whole entry, looked up): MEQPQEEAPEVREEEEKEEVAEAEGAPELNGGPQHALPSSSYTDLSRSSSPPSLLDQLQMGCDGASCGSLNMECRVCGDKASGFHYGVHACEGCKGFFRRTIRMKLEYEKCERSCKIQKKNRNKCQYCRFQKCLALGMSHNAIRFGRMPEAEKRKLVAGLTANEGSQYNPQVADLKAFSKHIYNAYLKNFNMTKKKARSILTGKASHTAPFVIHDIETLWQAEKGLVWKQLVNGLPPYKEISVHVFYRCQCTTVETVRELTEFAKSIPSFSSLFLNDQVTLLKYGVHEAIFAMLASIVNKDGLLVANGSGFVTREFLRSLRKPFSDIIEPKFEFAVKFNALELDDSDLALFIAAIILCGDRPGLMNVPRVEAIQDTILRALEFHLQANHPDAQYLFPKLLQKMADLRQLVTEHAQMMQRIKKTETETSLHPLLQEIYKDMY
# In short: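 Cells carrying a PPAR-delta beta-lactamase reporter were treated with compounds for 18 h at 37 °C in agonist mode. CCF4 fluorescence was read after 2 h; EC50 and efficacy from Hill fits.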
# [11] = Primary qHTS to identify inhibitors of SARS-CoV-2 cell entry (AID 1645846); details: activity change, negative = inhibition: at 57.1 µM (top of the series) unless noted; note: nearly all actives have a fitted effect of over 45% in size; note: potency is the fitted concentration of half-maximal effect
# In short: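 Data are normalized to wells receiving SARS-CoV-2-S pseudoparticles and those given bald particles. Entry signal was luciferase luminescence in stable hACE2 Expi293F cells, 48 hr post-infection, after 1 hr compound pretreatment.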
# [12] = Inducers of the Endoplasmic Reticulum Stress Response (ERSR) in human glioma: Validation (AID 504836; active = well fitted curve in the direction sought with a large enough effect; an effect the other way counts as inactive or inconclusive; note: 0% is about no effect)
# In short: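 ERSR induction read as luciferase luminescence (Bright-Glo, 10 min at room temperature) in stably transfected human U87-MG glioma cells exposed to compounds for 16 h, using GRP78 as sensor.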
# [13] = Confirmatory qHTS to identify inhibitors of SARS-CoV-2 cell entry (AID 1645844); note: potency is the fitted concentration of half-maximal effect; nearly all actives have a fitted effect of over 45% in size
# In short: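 Luminescence from a luciferase reporter, read 48 hr after pseudotyped-particle addition, gives entry signal, normalised to spike-bearing PP wells and bald PP lacking fusion protein wells. Cells are Expi293F stably expressing human ACE2, compound-pretreated 1 hr.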
# [14] = VSVG counterscreen qHTS to identify inhibitors of SARS-CoV-2 cell entry (AID 1645847); note: potency is the fitted concentration of half-maximal effect; nearly all actives have a fitted effect of over 65% in size
# In short: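 Counterscreen using VSV-G (not spike) pseudotyped MLV particles on ACE2-expressing Expi293F cells after 1 h compound preincubation; infection ran 48 h at 37 °C. Data normalized to VSV-G PP and bald-PP wells.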
# [15] = molecular target: Alpha-galactosidase (Coffea arabica) (UniProt Q42656); assay: Counterscreen for Glucocerebrosidase Inhibitors: qHTS Assay for Coffee Bean alpha-Galactosidase at pH 4.5 (AID 957; active = well fitted curve in the direction sought with a large enough effect; an effect the other way counts as inactive or inconclusive;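 note: plate controls were enzyme alone for no effect and no enzyme for full effect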)
# Chain of Alpha-galactosidase (Coffea arabica) (Q42656 whole entry, looked up): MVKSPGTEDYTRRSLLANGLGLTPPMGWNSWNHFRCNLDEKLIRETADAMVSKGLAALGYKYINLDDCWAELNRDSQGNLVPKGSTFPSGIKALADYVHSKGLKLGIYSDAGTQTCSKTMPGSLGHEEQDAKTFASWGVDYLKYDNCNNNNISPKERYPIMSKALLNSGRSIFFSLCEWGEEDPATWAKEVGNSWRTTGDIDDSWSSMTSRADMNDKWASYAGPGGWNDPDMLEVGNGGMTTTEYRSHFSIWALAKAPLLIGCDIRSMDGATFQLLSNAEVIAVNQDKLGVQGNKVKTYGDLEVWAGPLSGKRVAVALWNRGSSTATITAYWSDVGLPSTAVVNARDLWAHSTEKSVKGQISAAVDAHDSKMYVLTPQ
# In short: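 Coffee bean enzyme (2 nM) with 80 uM 4-methylumbelliferyl alpha-D-galactopyranoside in 50 mM citric acid, 0.005% Tween-20, pH 4.5, 20 min at room temperature; compounds 0.7 nM–77 uM. Stopped at pH 10, fluorescence 365/440 nm; AC50 from Hill fits.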
# [16] = molecular target: Alpha-galactosidase (Coffea arabica) (UniProt Q42656); assay: Counterscreen for Glucocerebrosidase Inhibitors: qHTS Assay for Coffee Bean alpha-Galactosidase at pH 5.9 (AID 998; active = well fitted curve in the direction sought with a large enough effect; an effect the other way counts as inactive or inconclusive;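 note: plate controls were uninhibited enzyme for no effect and no-enzyme basal signal for full effect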)
# In short: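 Compounds were titrated from 0.7 nM to 77 uM against green coffee bean alpha-galactosidase (2 nM) using 80 uM fluorogenic 4-methylumbelliferyl substrate. After 20 min at room temperature, reactions were stopped at pH 10 and read by fluorescence.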
# [17] = molecular target: Nucleoprotein (Lymphocytic choriomeningitis virus (strain Armstrong)) (UniProt P09992); assay: qHTS for Inhibitors of the Functional Ribonucleoprotein Complex (vRNP) of Lymphocytic Choriomeningitis Arenaviruses (LCMV): LCMV Primary Screen - GLuc reporter signal (AID 1347086); note: potency is the fitted concentration of half-maximal effect; nearly all actives have a fitted effect of over 70% in size
# Chain of Nucleoprotein (Lymphocytic choriomeningitis virus (strain Armstrong)) (P09992 whole entry, looked up): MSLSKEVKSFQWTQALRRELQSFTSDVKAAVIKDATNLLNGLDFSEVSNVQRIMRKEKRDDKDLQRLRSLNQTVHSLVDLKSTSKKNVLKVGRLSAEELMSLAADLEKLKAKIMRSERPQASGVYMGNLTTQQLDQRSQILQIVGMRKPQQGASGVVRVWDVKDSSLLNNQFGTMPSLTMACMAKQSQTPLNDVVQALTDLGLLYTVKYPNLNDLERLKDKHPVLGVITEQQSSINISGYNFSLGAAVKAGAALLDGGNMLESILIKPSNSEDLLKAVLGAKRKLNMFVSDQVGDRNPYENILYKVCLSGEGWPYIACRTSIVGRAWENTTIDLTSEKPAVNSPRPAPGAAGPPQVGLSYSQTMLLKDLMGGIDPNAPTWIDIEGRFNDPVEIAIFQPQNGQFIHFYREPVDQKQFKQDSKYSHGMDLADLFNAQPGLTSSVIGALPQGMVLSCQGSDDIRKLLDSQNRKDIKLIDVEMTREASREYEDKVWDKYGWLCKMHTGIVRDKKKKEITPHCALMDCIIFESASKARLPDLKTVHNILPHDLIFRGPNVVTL
# [18] = Confirmatory qHTS for VERO E6 Cytotoxicity Assay: Counterscreen for SARS-CoV-2 CPE Assay (AID 1508605); note: potency is the fitted concentration of half-maximal effect; nearly all actives have a fitted effect of over 60% in size
structure (smiles),measurement,setting,value
NC(=O)c1ncn([C@@H]2O[C@H](CO)[C@@H](O)[C@@H]2O)n1,"parasite growth, % of DMSO control",[1],91.7%
same,"parasite growth remaining, % of DMSO control (lower = more inhibition)",[2],90.2%
same,"parasite growth, % of control (lower = inhibition)",[3],53.8%
same,"growth, % of control",[4],53.5%
same,Potency,[5],inactive
same,Potency,[6],inactive
O=C(CC12CC3CC(CC(C3)C1)C2)Nc1cccc2nc(NCCNCCO)ccc12,Potency,[5],21.7 µM (active)
same,Potency,[6],24.3 µM (active)
same,Potency,[7],inactive
Cc1nc2c([nH]1)CCN(C(=O)c1ccc(NC(=O)c3ccccc3-c3ccccc3)cc1)c1ccccc1-2,Potency,[5],inactive
same,Potency,[6],inactive
same,outcome,[8],inactive
same,outcome,[9],inactive
same,Potency,[7],inactive
NC(N)=NC(N)=NCCc1ccccc1,Potency,[10],inactive
same,Potency,[5],inactive
same,Potency,[6],inactive
same,Potency,[7],inactive
same,"activity change, negative = inhibition",[11],-16.7%
Nc1nc(N)c(N=O)c(OCC2CCCCC2)n1,outcome,[12],inactive
same,Potency,[5],15.3 µM (active)
same,Potency,[6],21.7 µM (active)
same,Potency,[7],inactive
same,"activity change, negative = inhibition",[11],-7.15%
CN(C)c1ccc(C(=O)NCCCCCCC(=O)NO)cc1,Potency,[5],4.85 µM (active)
same,Potency,[6],1.53 µM (active)
same,Potency,[11],inactive
COc1ccc(-c2nc(N3CCOCC3)c3sc(CN(C)c4ncc(C(=O)NO)cn4)cc3n2)cn1,Potency,[5],0.193 µM (active)
same,Potency,[6],0.122 µM (active)
same,Potency,[11],inactive
C[C@@]1(C(=O)Nc2ccc(F)nc2)CCCN1c1nc(Nc2cc(C3CC3)[nH]n2)c2cccn2n1,Potency,[5],6.11 µM (active)
same,Potency,[6],1.37 µM (active)
same,Potency,[13],0.171 µM (active)
same,Potency,[7],inactive
same,Potency,[14],2.71 µM (active)
COc1ccc(F)c(F)c1C(=O)c1cnc(NC2CCN(S(C)(=O)=O)CC2)nc1N,Potency,[5],2.73 µM (active)
same,Potency,[6],6.11 µM (active)
same,Potency,[13],0.0681 µM (active)
same,"activity change, negative = inhibition",[11],-92.2%
same,Potency,[14],0.0681 µM (active)
COc1cc([C@@H]2c3cc4c(cc3[C@@H](O[C@@H]3O[C@@H]5CO[C@@H](C)O[C@@H]5[C@H](O)[C@@H]3O)[C@H]3COC(=O)[C@H]23)OCO4)cc(OC)c1O,Potency,[5],2.17 µM (active)
same,Potency,[6],2.17 µM (active)
same,outcome,[8],inactive
same,outcome,[9],inactive
same,Potency,[13],0.541 µM (active)
same,Potency,[14],0.383 µM (active)
CN[C@@H](C)C(=O)N[C@H]1CN(C(=O)CC(C)C)CC[C@H]2CC[C@@H](C(=O)NC(c3ccccc3)c3ccccc3)N2C1=O,Potency,[5],3.43 µM (active)
same,Potency,[6],12.2 µM (active)
same,Potency,[7],inactive
O=c1ccc2ccc(O)c(O)c2o1,outcome,[15],inactive
same,outcome,[16],inactive
same,Potency,[5],inactive
same,Potency,[6],inactive
CC[n+]1c(/C=C/C=C2/N(C)c3ccccc3C2(C)C)sc2ccccc21,outcome,[12],inactive
same,Potency,[5],1.58 µM (active)
same,Potency,[6],0.708 µM (active)
O=C(Nc1cn[nH]c1-c1nc2ccc(CN3CCOCC3)cc2[nH]1)NC1CC1,Potency,[5],7.69 µM (active)
same,Potency,[6],1.93 µM (active)
same,Potency,[7],15.8 µM (active)
same,"activity change, negative = inhibition",[11],-95.5%
Cc1ncc(-c2ccnc(Nc3ccc(S(C)(=O)=O)cc3)n2)n1C(C)C,Potency,[5],6.85 µM (active)
same,Potency,[6],13.7 µM (active)
same,"activity change, negative = inhibition",[11],-96.5%
O=C1OC[C@H](Cc2ccc3c(c2)OCO3)/C1=C\c1ccc2c(c1)OCO2,Potency,[6],inactive
CCCCCCN(CCCCCC)C(=O)Cc1c(-c2ccc(F)cc2)[nH]c2ccccc12,outcome,[15],inactive
same,outcome,[16],inactive
same,outcome,[12],inactive
same,Potency,[5],inactive
CC1=C(CC(=O)O)c2cc(F)ccc2C1=Cc1ccc(S(C)=O)cc1 (stereo not given),Potency,[5],38.5 µM (active)
same,Potency,[7],inactive
same,"activity change, negative = inhibition",[11],-11.8%
O=C(Nc1cccc(Br)c1)c1cccc(S(=O)(=O)N2CCCCCC2)c1,Potency,[5],24.3 µM (active)
same,Potency,[17],15.3 µM (active)
same,Potency,[11],31.6 µM (active)
CC=CC[C@@H](C)C(=O)[C@H]1C(=O)N[C@@H](C(C)C)C(=O)N(C)CC(=O)N(C)[C@@H](CC(C)C)C(=O)N[C@@H](C(C)C)C(=O)N(C)[C@@H](CC(C)C)C(=O)N[C@@H](C)C(=O)N[C@H](C)C(=O)N(C)[C@@H](CC(C)C)C(=O)N(C)[C@@H](CC(C)C)C(=O)N(C)[C@@H](C(C)C)C(=O)N1C,Potency,[6],inactive
Cc1c(Cn2c(C)nc3c(C(=O)O)cc(N4CCOCC4)cc32)cccc1C(F)(F)F,Potency,[5],1.09 µM (active)
same,Potency,[7],inactive
Cc1ccc(NC(=O)c2cccc(N(C)C)c2)cc1NC(=O)c1ccc(O)cc1,Potency,[5],12.2 µM (active)
same,Potency,[7],inactive
same,Potency,[11],inactive
CC(=O)O[C@@H]1[C@@H](O)C2OC3C=C(C)C(=O)[C@@H](O)[C@]3(CO)C1(C)C21CO1 (stereo not given in full),Potency,[6],0.316 µM (active)
C[C@@H]1CC=CC=CC=CC=C[C@@H](O[C@@H]2O[C@H](C)[C@@H](O)[C@H](N)[C@H]2O)C[C@@H]2O[C@](O)(C[C@@H](O)C[C@@H]3O[C@@H]3C=CC(=O)O1)C[C@H](O)[C@@H]2C(=O)O,Potency,[6],inactive
CC(C)=CCCC(C)=CCCC(C)=CCCC(C)=CCCC(C)=CCCC(C)=CCCC(C)=CCCC(C)=CCCC(C)=CCO,Potency,[6],21.7 µM (active)
CCOC(=O)C1=C(C)NC(=S)NC1c1cccc(O)c1 (stereo not given),Potency,[5],0.344 µM (active)
same,Potency,[7],inactive
same,"activity change, negative = inhibition",[11],-13.9%
O=C1NC(=O)c2cc(Nc3ccccc3)c(Nc3ccccc3)cc21,outcome,[15],inactive
same,outcome,[16],inactive
same,outcome,[12],inactive
same,Potency,[5],inactive
same,Potency,[18],11.2 µM (active)
Cc1cc(C(=O)N2CCN(c3cccc(Cl)c3)CC2)n(-c2ccccc2)n1,Potency,[5],0.611 µM (active)
same,Potency,[17],6.85 µM (active)
same,Potency,[13],6.81 µM (active)
same,Potency,[7],inactive
same,Potency,[14],3.41 µM (active)
COc1c(O)c2c(=O)cc(OC)c3c4c(OC)cc(=O)c5c(O)c(OC)c6c(c(c1C[C@@](C)(O)[C@H]6C(C)=O)c23)c54,Potency,[6],inactive
Cn1cc(C2=C(c3c4n(c5ccccc35)CCC(CN)C4)C(=O)NC2=O)c2ccccc21 (stereo not given),Potency,[5],17.2 µM (active)
same,"activity change, negative = cytotoxicity",[7],-8.45% [at 11.3 µM] (inactive)
same,"activity change, negative = inhibition",[11],-9.15% [at 11.3 µM]
